Source: PubChem BioAssay (EPA / NIEHS)
Inconclusive results are not listed. Activity calls are given as the source filed them. Rule for the calls, unless noted: active = hit-call score of the fitted dose curve at least 0.9, where 1 is the maximum; inactive = score below 0.9.

Columns and labels:
[1] = molecular target: Estrogen receptor (Homo sapiens) (UniProt P03372); assay: CCTE_Deisenroth_AIME_96WELL_LUC_Active: CCTE's 96-well Estrogen Receptor Transactivation Assay with AIME metabolic competence (ERTA luciferase; metabolism positive), Deisenroth Lab (AID 2284023; active = hit-call score of the fitted dose curve at least 0.9, where 1 is the maximum)
Chain of Estrogen receptor (Homo sapiens) (P03372 whole entry, looked up): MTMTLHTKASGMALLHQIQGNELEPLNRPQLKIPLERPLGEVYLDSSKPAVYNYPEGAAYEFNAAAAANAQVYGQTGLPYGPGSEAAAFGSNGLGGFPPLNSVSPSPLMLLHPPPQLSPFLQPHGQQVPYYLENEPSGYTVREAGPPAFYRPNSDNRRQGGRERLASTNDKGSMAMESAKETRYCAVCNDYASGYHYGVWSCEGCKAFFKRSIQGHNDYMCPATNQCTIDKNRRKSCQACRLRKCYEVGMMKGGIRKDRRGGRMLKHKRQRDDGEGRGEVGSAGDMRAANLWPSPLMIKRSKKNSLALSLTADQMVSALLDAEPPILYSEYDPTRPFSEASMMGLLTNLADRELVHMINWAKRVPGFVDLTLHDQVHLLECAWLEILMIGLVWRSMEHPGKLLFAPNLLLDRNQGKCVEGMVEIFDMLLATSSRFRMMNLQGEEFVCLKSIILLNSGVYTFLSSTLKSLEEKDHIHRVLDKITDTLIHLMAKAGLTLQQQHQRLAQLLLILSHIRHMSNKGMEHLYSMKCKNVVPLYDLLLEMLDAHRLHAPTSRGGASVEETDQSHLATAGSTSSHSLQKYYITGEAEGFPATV
Summary of the method: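 Metabolism-positive mode: induced rat hepatic S9 in alginate microspheres conditions test solutions (0.002 - 200 uM, 10 points) for 2 hours. VM7Luc4E2 ER luciferase reporter cells then exposed 24 h; positive-direction fit against 17beta-estradiol, n=4 typical.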

[2] = molecular target: Estrogen receptor (Homo sapiens) (UniProt P03372); assay: CCTE_Deisenroth_AIME_96WELL_LUC_Inactive: CCTE's 96-well Estrogen Receptor Transactivation Assay without AIME metabolic competence (ERTA luciferase; metabolism negative), Deisenroth Lab (AID 2284025; active = hit-call score of the fitted dose curve at least 0.9, where 1 is the maximum)
Summary of the method: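 Metabolism-negative arm: chemicals (0.002–200 uM, 10 points) incubated 2 h with alginate-water microspheres, then medium moved onto VM7Luc4E2 cells for 24 h luciferase read-out. Positive direction vs 17beta-estradiol; n≥4 experiments.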

[3] = CCTE_Shafer_MEA_acute_interburst_interval_mean: CCTE's Neural Acute Assay for Mean Interburst Interval, Shafer Lab (AID 2284016);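 note: percent change of mean interburst interval versus each well's own pre-dose baseline; curves fitted for decrease in interburst interval relative to DMSO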
Experimental: CCTE_Shafer_MEA_acute assay is conducted using Axion Biosystems 48 well microelectrode array (MEA) plates and Maestro recording system. Each well of the MEA plate contains a grid of 16 microelectrodes embedded in the culture surface. Electrically active cells, such as neurons, can be cultured over the electrodes, and electrical activity in these cells can be recorded extracellularly. The spontaneous firing of neurons is captured from each electrode on a microsecond timescale providing both temporally and spatially precise data. […] The CCTE_Shafer_MEA_acute assay uses primary cultures of rat cortical neurons. […] The recordings before and after chemical treatment are used to calculate a percent change in the mean inter-burst interval in each well.Data from the assay component CCTE_Shafer_MEA_acute_interburst_interval_mean was analyzed into 1 assay endpoint. This assay endpoint, CCTE_Shafer_MEA_acute_interburst_interval_mean, was analyzed in the negative analysis fitting direction relative to DMSO as the negative control and baseline of activity. […]
Spontaneous activity in the cortical cultures was recorded using an Axion Biosystems Maestro 768 channel amplifier and Axion Integrated Studios (AxIS) v1.8 (or later) software. […] Any electrodes with rms noise levels greater than 5 uV were grounded (e.g., no data were recorded). […]

[4] = CCTE_Shafer_MEA_acute_burst_percentage_mean: CCTE's Neural Acute Assay for Percentage of Spikes in a Burst, Shafer Lab (AID 2284017)
Summary of the method: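 Primary rat cortical neurons on 48-well MEA plates, treated on DIV 13 or 15 at 0.03-40 uM. Spikes detected at 8x rms noise at 37C; percent change from 40-min baseline to 40-min post-dose recording, fitted versus DMSO.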

[5] = CCTE_Shafer_MEA_acute_burst_percentage_std: CCTE's Neural Acute Assay for Standard Deviation of Burst Percentage, Shafer Lab (AID 2284018);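 note: fitted in the negative direction so actives lower burst percentage SD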
Summary of the method: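 Value is percent change from baseline in the across-electrode SD of spikes-in-bursts percentage, wells with >/= 10 active electrodes. Acute 40-min exposure to 0.03-40 uM on DIV 13 or 15 rat cortical cultures, recorded at 37 C after 40-min baseline.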

[6] = CCTE_Shafer_MEA_acute_per_network_burst_spike_number_mean: CCTE's Neural Acute Assay for Average Number of Spikes in a Network Burst, Shafer Lab (AID 2284019)
Summary of the method: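 Percent change from baseline in mean spikes per network burst, spikes detected at 8x rms noise. Each compound at 0.03-40 uM in at least three wells of rat cortical cultures, recorded 40 min before and 40 min during exposure.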

[7] = CCTE_Shafer_MEA_acute_per_network_burst_spike_number_std: CCTE's Neural Acute Assay for Standard Deviation of Number of Spikes in a Network Burst, Shafer Lab (AID 2284020);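 note: fitted for decrease in spike-number SD versus DMSO so actives lower it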
Summary of the method: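 Endpoint: percent change from 40 min baseline in standard deviation of spikes per network burst, after 40 min compound exposure (0.03-40 uM, 37 C). Cortical rat neurons on MEA at DIV 13 or 15; spikes detected at 8x rms noise, 300-5000 Hz band-pass.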

[8] = CCTE_Shafer_MEA_acute_per_network_burst_electrodes_number_mean: CCTE's Neural Acute Assay for Mean Number of Electrodes in a Network Burst, Shafer Lab (AID 2284021);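 note: curves fitted for decreases only so hits reduce electrodes per burst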
Summary of the method: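 Readout: % change in mean electrodes active per network burst, post- vs pre-treatment, each well. Spikes detected at 8x rms noise after 300-5000 Hz band-pass; rat cortical cultures, DIV 13/15, compounds 0.03-40 uM, DMSO baseline.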

[9] = CCTE_Shafer_MEA_acute_network_burst_percentage: CCTE's Neural Acute Assay for Percentage of Network Bursts, Shafer Lab (AID 2284022);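 note: rat primary cortical neuron networks on multiwell MEA recorded 40 min; curves fitted for loss so actives lower network burst percentage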
Summary of the method: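 Rat cortical cultures, DIV 13/15; 20 min equilibration, 40 min baseline, compound 0.03-40 uM, 40 min recording, 37 C. Spikes: 300-5000 Hz band-pass, threshold 8x rms noise. Readout: % change in network-burst spike fraction; loss direction vs DMSO.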

[10] = CCTE_Shafer_MEA_acute_cross_correlation_area: CCTE's Neural Acute Assay for Area of Cross Correlation, Shafer Lab (AID 2284024);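 note: area under pooled inter-electrode spike cross-correlation near zero lag as percent change from own baseline; curves fitted for loss of cross-correlation area so actives lower synchrony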
Summary of the method: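 Rat cortical cultures, DIV 13/15, MEA; spikes detected at 8x rms noise (300-5000 Hz band-pass). Compound 0.03-40 uM, ≥3 wells each. Readout: % change in pooled inter-electrode cross-correlation area vs own baseline; DMSO negative control.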

Measured: AC50

C#C[C@]1(O)CC[C@H]2[C@@H]3CCc4cc(OC)ccc4[C@H]3CC[C@@]21C
active: [1] 100 pM | [2] 372 pM

CCCCC(CC)COP(=O)(O)OCC(CC)CCCC (stereo not drawn)
active: [10] 8230 pM
not listed: [1] | [2]
inactive: all other assays above

CCCCCCOC(=O)c1ccccc1O
not listed: [1] | [2]
inactive: all other assays above
